# Data: PubChem BioAssay (EPA / NIEHS)
# Records with an inconclusive call do not appear. The source holds several records for some structures; these can differ, active in one and inactive in another. The source made the active and inactive calls. How the source made its calls, unless noted: active means hit-call score of the fitted dose curve at least 0.9, where 1 is the maximum; inactive means score below 0.9.
# What was measured:
# [1] = BSK_LPS_PGE2: BioMAP Diversity Plus: LPS Assay for Prostaglandin E2 (PGE2) Biomarker Activity (AID 2283082); settings: primary human HUVEC with PBMC; actives raise or lower the signal
# Method in brief: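 Primary human endothelial cells and blood mononuclear cells, co-cultured with LPS, receive test chemical; PGE2 ELISA follows at 24 h, with SRB-stained parallel cultures flagging cytotoxicity.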
# [2] = read-out: Macrophage colony-stimulating factor (MCSF), CSF1 (gene 1435); experiment: BSK_LPS_MCSF: BioMAP Diversity Plus: LPS Assay for Macrophage colony-stimulating factor (MCSF) Biomarker Activity (AID 2283083); settings: primary human HUVEC with PBMC; actives raise or lower the signal
# Method in brief: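 ELISA readout of M-CSF after 24 h compound exposure in a human endothelial/PBMC co-culture. Activity, in either direction, is fitted relative to DMSO vehicle.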
# [3] = read-out: Tissue Factor, F3 (gene 2152); experiment: BSK_LPS_TissueFactor: BioMAP Diversity Plus: LPS Assay for Tissue Factor Biomarker Activity (AID 2283084); settings: primary human HUVEC with PBMC; actives raise or lower the signal
# Method in brief: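 ELISA signal for cell-surface Tissue Factor (CD142) was read 24 h after compound dosing of an LPS-stimulated human endothelial–PBMC primary co-culture. Gain or loss of signal was scored relative to DMSO.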
# [4] = read-out: Tumor necrosis factor (Homo sapiens) (UniProt P01375); experiment: BSK_LPS_TNFa: BioMAP Diversity Plus: LPS Assay for Tumour Necrosis Factor alpha (TNFa) Biomarker Activity (AID 2283085); settings: primary human HUVEC with PBMC; actives raise or lower the signal;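 on AC50: TNFa protein level quantified by ELISA in the co-culture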
# Method in brief: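 ELISA-based TNFa endpoint in a human endothelial–PBMC co-culture sampled 24 h post-exposure. Curves were fitted in both directions using DMSO as baseline of activity.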
# [5] = read-out: Vascular cell adhesion molecule 1 (VCAM1), VCAM1 (gene 7412); experiment: BSK_LPS_VCAM1: BioMAP Diversity Plus: LPS Assay for Vascular cell adhesion molecule 1 (VCAM1) Biomarker Activity (AID 2283086); settings: primary human HUVEC with PBMC; actives raise or lower the signal
# Method in brief: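 Measured by ELISA: VCAM-1 in LPS-activated HUVEC/PBMC co-cultures 24 h after treatment. Values reflect bidirectional fitting with DMSO as baseline.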
# CD38, CD38 (gene 952) = experiment: BSK_SAg_CD38: BioMAP Diversity Plus: SAg Assay for CD38 Biomarker Activity (AID 2283087); settings: primary human HUVEC with PBMC; actives raise or lower the signal
# Method in brief: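 Measures CD38 on a human endothelial/PBMC co-culture driven by SEB and TSST-1, 24 h after compound exposure, using ELISA with fluorescence detection; DMSO defines baseline for bidirectional curve fitting.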
# CD40, CD40 (gene 958) = experiment: BSK_SAg_CD40: BioMAP Diversity Plus: SAg Assay for CD40 Biomarker Activity (AID 2283088); settings: primary human HUVEC with PBMC; actives raise or lower the signal
# Method in brief: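 Compounds were dosed onto a human primary endothelial–PBMC co-culture, and after 24 h CD40 was quantified by ELISA using a fluorescence signal. Activity in either direction was fitted relative to DMSO.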
# CD69, CD69 (gene 969) = experiment: BSK_SAg_CD69: BioMAP Diversity Plus: SAg Assay for CD69 Biomarker Activity (AID 2283089); settings: primary human HUVEC with PBMC; actives raise or lower the signal
# Method in brief: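 ELISA, fluorescence read-out: CD69 on human umbilical vein endothelial cell + PBMC co-culture, 24 h post-dosing. Gain or loss of signal fitted bidirectionally against DMSO baseline.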
# [6] = read-out: Monocyte Chemoattractant Protein-1 (MCP1), CCL2 (gene 6347); experiment: BSK_SAg_MCP1: BioMAP Diversity Plus: SAg Assay for Monocyte Chemoattractant Protein-1 (MCP1) Biomarker Activity (AID 2283090); settings: primary human HUVEC with PBMC; actives raise or lower the signal
# Method in brief: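 Values derive from bidirectional fitting of ELISA-measured MCP1 against DMSO controls. Readings were taken 24 h after dosing human vascular endothelial cells co-cultured with peripheral blood mononuclear cells under superantigen stimulation.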
# [7] = read-out: E-selectin (Homo sapiens) (UniProt P16581); experiment: BSK_SAg_Eselectin: BioMAP Diversity Plus: SAg Assay for Eselectin Biomarker Activity (AID 2283091); settings: primary human HUVEC with PBMC; actives raise or lower the signal
# Method in brief: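 Co-culture: HUVEC + PBMC. Dose compound; 24 h. ELISA for E-selectin. Bidirectional fit vs DMSO.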
# [8] = read-out: Monokine induced gamma interferon (MIG), CXCL9 (gene 4283); experiment: BSK_SAg_MIG: BioMAP Diversity Plus: SAg Assay for Monokine induced gamma interferon (MIG) Biomarker Activity (AID 2283092); settings: primary human HUVEC with PBMC; actives raise or lower the signal
# Method in brief: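 ELISA readout of MIG/CXCL9; primary human umbilical vein endothelial cells co-cultured with peripheral blood mononuclear cells; 24 h post-dose; gain/loss fit vs DMSO baseline.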
# [9] = BSK_SAg_PBMCCytotoxicity: PBMC Cytotoxicity Assessment in the BioMAP Diversity Plus: SAg Assay (AID 2283093); settings: primary human HUVEC with PBMC;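 further: PBMC viability measured as Alamar Blue reduction fluorescence at 546/580 nm; fitted both ways against DMSO so a hit may be loss or gain of signal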;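 on AC50: PBMC superantigen activated with SEB plus TSST-1 one hour after compound addition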
# Method in brief: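 Alamar Blue reduction (6 h, 546/580 nm) reports PBMC cytotoxicity after 90 h superantigen activation (SEB, TSST-1; 20 ng/mL final each) with 1 h compound pre-treatment. Gain or loss of signal fitted versus DMSO.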
# [10] = read-out: Interleukin-8 (IL8), CXCL8 (gene 3576); experiment: BSK_SAg_IL8: BioMAP Diversity Plus: SAg Assay for Interleukin-8 (IL8) Biomarker Activity (AID 2283094); settings: primary human HUVEC with PBMC; actives raise or lower the signal
# Method in brief: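 Primary human endothelial cells with PBMC, exposed 24 h; IL-8 determined by ELISA, analysed bidirectionally relative to DMSO.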
# [11] = BSK_SAg_SRB: Viability Assessment in the BioMAP Diversity Plus: SAg Assay (AID 2283096); settings: primary human HUVEC with PBMC;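 further: cells read one day after compound addition; hits may be either gain or loss of signal compared with DMSO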
# Method in brief: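 This overt-cytotoxicity endpoint quantifies protein in human endothelial/PBMC co-cultures at 24 h using SRB absorbance (560 nm) after trichloroacetic acid fixation. Values reflect signal change from the DMSO negative control, fitted bidirectionally.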
# [12] = BSK_SAg_Proliferation: Cell Proliferation Assessment in the BioMAP Diversity Plus: SAg Assay (AID 2283095); settings: primary human HUVEC with PBMC;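 further: relative cell number as total protein by SRB absorbance in sub-confluent culture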
# Method in brief: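 A human primary co-culture of umbilical vein endothelium and blood mononuclear cells receives compound; relative cell number is quantified at 96 h by SRB staining and 560 nm absorbance, with DMSO-referenced bidirectional curve fitting.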
# [13] = target: human CYP19A1, CYP19A1 (gene 1588) (UniProt P11511); experiment: NVS_ADME_hCYP19A1: NovaScreen (NVS) CYP450-related Enzyme Activity (ADME) Assay for human CYP19A1 (AID 2283098; active means hit-call score of the fitted dose curve at least 0.9, where 1 is the maximum;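 on AC50: potency for inhibitors seen as loss of fluorescent enzyme signal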)
# human CYP19A1, CYP19A1 (gene 1588), sequence (P11511 whole entry, looked up): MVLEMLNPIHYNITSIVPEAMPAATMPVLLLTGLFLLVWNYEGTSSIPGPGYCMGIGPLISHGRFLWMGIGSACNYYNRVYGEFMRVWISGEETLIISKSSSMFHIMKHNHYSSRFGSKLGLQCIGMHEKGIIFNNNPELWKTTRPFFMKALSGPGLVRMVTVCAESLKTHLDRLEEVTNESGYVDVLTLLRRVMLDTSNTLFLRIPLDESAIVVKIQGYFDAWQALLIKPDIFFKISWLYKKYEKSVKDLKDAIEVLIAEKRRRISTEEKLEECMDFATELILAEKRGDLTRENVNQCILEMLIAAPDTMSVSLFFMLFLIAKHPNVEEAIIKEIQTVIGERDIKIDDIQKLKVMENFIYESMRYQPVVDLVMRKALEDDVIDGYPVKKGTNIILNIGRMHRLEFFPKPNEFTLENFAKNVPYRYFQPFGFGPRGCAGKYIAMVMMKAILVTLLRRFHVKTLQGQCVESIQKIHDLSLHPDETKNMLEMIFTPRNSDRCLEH
# Method in brief: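 Compounds were first screened at 10 uM in duplicate against purified enzyme, with a fluorogenic substrate and fluorescence intensity detection after 0.5 h. Inhibition appears as reduced signal against acetonitrile control.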
# Tumor necrosis factor (Homo sapiens), sequence (P01375 whole entry, looked up): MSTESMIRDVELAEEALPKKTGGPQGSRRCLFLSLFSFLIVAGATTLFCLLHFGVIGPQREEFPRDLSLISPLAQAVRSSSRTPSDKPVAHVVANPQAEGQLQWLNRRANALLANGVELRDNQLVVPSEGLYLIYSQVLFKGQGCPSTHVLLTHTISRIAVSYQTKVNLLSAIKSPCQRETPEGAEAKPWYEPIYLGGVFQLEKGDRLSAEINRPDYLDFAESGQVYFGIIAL
# E-selectin (Homo sapiens), sequence (P16581 whole entry, looked up): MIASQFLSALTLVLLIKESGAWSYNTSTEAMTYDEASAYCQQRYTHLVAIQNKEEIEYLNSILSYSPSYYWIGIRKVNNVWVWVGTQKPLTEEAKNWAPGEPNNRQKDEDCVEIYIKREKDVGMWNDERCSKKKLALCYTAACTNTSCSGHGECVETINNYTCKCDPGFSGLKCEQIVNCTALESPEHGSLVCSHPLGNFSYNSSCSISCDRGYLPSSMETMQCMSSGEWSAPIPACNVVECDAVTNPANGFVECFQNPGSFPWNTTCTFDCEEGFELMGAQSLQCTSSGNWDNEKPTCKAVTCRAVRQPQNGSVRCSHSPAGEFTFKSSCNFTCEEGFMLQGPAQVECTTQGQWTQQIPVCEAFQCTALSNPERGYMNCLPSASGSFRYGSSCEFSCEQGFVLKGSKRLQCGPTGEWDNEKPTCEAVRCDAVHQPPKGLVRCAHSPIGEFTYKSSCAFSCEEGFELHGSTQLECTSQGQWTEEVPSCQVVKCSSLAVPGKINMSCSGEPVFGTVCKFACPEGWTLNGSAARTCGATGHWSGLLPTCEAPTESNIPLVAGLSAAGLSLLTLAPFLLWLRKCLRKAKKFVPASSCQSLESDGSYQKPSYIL
compound,measurement,setting,value
C[C@]12CC[C@@H]3c4ccc(O)cc4C[C@@H](CCCCCCCCCS(=O)CCCC(F)(F)C(F)(F)F)[C@H]3[C@@H]1CC[C@@H]2O (some centres undefined),outcome,[1],inactive
same,outcome,[2],inactive
same,outcome,[3],inactive
same,outcome,[4],inactive
same,outcome,[5],inactive
same,outcome,"CD38, CD38 (gene 952)",inactive
same,outcome,"CD40, CD40 (gene 958)",inactive
same,outcome,"CD69, CD69 (gene 969)",inactive
same,outcome,[6],inactive
same,AC50,[7],3.51 µM (active)
same,outcome,[8],inactive
same,outcome,[9],inactive
same,outcome,[10],inactive
same,outcome,[11],inactive
COC(=O)c1c(Cl)nn(C)c1S(=O)(=O)NC(=O)Nc1nc(OC)cc(OC)n1,outcome,[1],inactive
same,outcome,[2],inactive
same,outcome,[3],inactive
same,outcome,[4],inactive
same,outcome,[5],inactive
same,outcome,"CD38, CD38 (gene 952)",inactive
same,outcome,"CD40, CD40 (gene 958)",inactive
same,outcome,"CD69, CD69 (gene 969)",inactive
same,outcome,[6],inactive
same,outcome,[7],inactive
same,outcome,[8],inactive
same,outcome,[9],inactive
same,outcome,[10],inactive
same,outcome,[12],inactive
same,outcome,[11],inactive
CCCCC(CC)COC(=O)c1ccccc1C(=O)O (centres undefined),outcome,[1],inactive
same,outcome,[2],inactive
same,outcome,[3],inactive
same,AC50,[4],21.8 µM (active)
same,AC50,[5],22.9 µM (active)
same,outcome,"CD38, CD38 (gene 952)",inactive
same,outcome,"CD40, CD40 (gene 958)",inactive
same,outcome,"CD69, CD69 (gene 969)",inactive
same,outcome,[6],inactive
same,outcome,[7],inactive
same,outcome,[8],inactive
same,outcome,[9],inactive
same,outcome,[10],inactive
same,outcome,[11],inactive
CCN(Cc1c(F)cccc1Cl)c1c([N+](=O)[O-])cc(C(F)(F)F)cc1[N+](=O)[O-],outcome,[1],inactive
same,AC50,[2],11.6 µM (active)
same,outcome,[3],inactive
same,outcome,[4],inactive
same,outcome,[5],inactive
same,AC50,"CD38, CD38 (gene 952)",8.9 µM (active)
same,outcome,"CD40, CD40 (gene 958)",inactive
same,outcome,"CD69, CD69 (gene 969)",inactive
same,outcome,[6],inactive
same,outcome,[7],inactive
same,outcome,[8],inactive
same,AC50,[9],8.35 µM (active)
same,AC50,[10],8.25 µM (active)
same,AC50,[11],11.4 µM (active)
CCCN(CCC)C(=O)SCC,outcome,[1],inactive
same,outcome,[2],inactive
same,outcome,[3],inactive
same,outcome,[4],inactive
same,outcome,[5],inactive
same,outcome,"CD38, CD38 (gene 952)",inactive
same,outcome,"CD40, CD40 (gene 958)",inactive
same,outcome,"CD69, CD69 (gene 969)",inactive
same,outcome,[6],inactive
same,outcome,[7],inactive
same,outcome,[8],inactive
same,outcome,[9],inactive
same,outcome,[10],inactive
same,outcome,[12],inactive
same,outcome,[11],inactive
same,AC50,[13],652 nM (active)
same,outcome,[13],inactive
COC(=O)c1ccccc1C(=O)O,outcome,[1],inactive
same,outcome,[2],inactive
same,outcome,[3],inactive
same,outcome,[4],inactive
same,outcome,[5],inactive
same,outcome,"CD38, CD38 (gene 952)",inactive
same,AC50,"CD40, CD40 (gene 958)",6.97 µM (active)
same,outcome,"CD69, CD69 (gene 969)",inactive
same,outcome,[6],inactive
same,AC50,[7],5.96 µM (active)
same,outcome,[8],inactive
same,outcome,[9],inactive
same,outcome,[10],inactive
same,outcome,[12],inactive
same,outcome,[11],inactive
same,AC50,[13],3500 nM (active)
CCCCOC(=O)C(C)Oc1ccc(Oc2ccc(C(F)(F)F)cn2)cc1 (centres undefined),outcome,[1],inactive
same,outcome,[2],inactive
same,outcome,[3],inactive
same,outcome,[4],inactive
same,outcome,[5],inactive
same,outcome,"CD38, CD38 (gene 952)",inactive
same,outcome,"CD40, CD40 (gene 958)",inactive
same,outcome,"CD69, CD69 (gene 969)",inactive
same,outcome,[6],inactive
same,outcome,[7],inactive
same,outcome,[8],inactive
same,outcome,[9],inactive
same,outcome,[10],inactive
same,outcome,[11],inactive
